{"source": "PubChem BioAssay (NCI)", "note": "This is part of a sample that, as a whole, favours compounds with a hit. Of some 83,000 tested, about 20% had one in any assay.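 Cell lines were cultured in 96-well plates, exposed to a single compound concentration, and assessed for percent growth 48 hours later.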 The source made the active and inactive calls.", "data": [{"tested_on": "A549/ATCC NSCLC", "test": "NCI-60 one-dose screen, 48 h (100 = growth as untreated, 0 = no growth, -100 = all killed)", "settings": "10 µM unless noted", "experimental": "Growth inhibition of the A549/ATCC human Non-Small Cell Lung tumor cell line is measured as a screen for anti-cancer activity. Cells are grown in 96 well plates and exposed to the test compound for 48 hours. Compounds are tested at a single concentration, which is 10^-5 M for most compounds. The reported endpoint is percent growth (GI% or GIPRCNT), where numbers from 0 - 100% represent growth inhibition, and numbers from -100% - 0 represent cell death. For example, a value of 40 represents 60% growth inhibition. A value of 0 means no net growth occurred over the course of the experiment. A value of -40 indicates 40% of cells at the beginning of the experiment died by the end of the experiment. A value of -100 means all cells are dead at the end of the experiment.\nNCI-60 Human Tumor Cell Lines Screen was performed using the standard one-dose NCI protocol, which is described in more detail at https://dtp.cancer.gov/discovery_development/nci-60/default.htm.\nCompounds with GIPRCNT values below 10 were considered active. Activity score was based on GIPRCNT using the following formula: […]\nScore is 0 for GIPRCNT values of 100 or above, 50 for GIPRCNT values of 0, and 100 for GIPRCNT values of -100.", "values": [{"smiles": "Cc1ccc(Nc2ccc(Nc3ccc(C)cc3)c3c2C(=O)c2cccc(O)c2C3=O)cc1", "growth": "103% (inactive)"}, {"smiles": "O=C(Cc1ccc(F)c(F)c1)Nc1cc(C2(C(F)(F)F)CC2)nn1Cc1ccccc1", "growth": "9.17% (active)"}, {"smiles": "O=c1c2c3c(sc2n2c(-c4cn(-c5ccccc5)nc4-c4ccc(Cl)cc4)nnc2n1Cc1ccccc1)CCCC3", "growth": "105% (inactive)"}, {"smiles": "COc1ccc2nc(NNC(=O)c3cnccn3)c3cccn3c2c1", "growth": "9.52% (active)"}, {"smiles": "COc1cc(/C=N/Nc2ncc(-c3cc4cc5c(cc4o3)OCO5)s2)cc(OC)c1OC", "growth": "37.6% (inactive)"}, {"smiles": "S=C(Cc1ccc2c(c1)CCCC2)N1CCOCC1", "growth": "93.2% (inactive)"}, {"smiles": "Cc1ccc(/C=C/c2c(C(=O)/C=C/c3ccc(Cl)cc3)c(C)nc3ccccc23)cc1", "growth": "78.8% (inactive)"}, {"smiles": "CCCCCCCCCCCCCCCCCCOc1ccc(CC(=O)OCC[N+]2(C)CCCC2)cc1", "growth": "97.2% (inactive)"}, {"smiles": "COc1c(CCC[P+](c2ccccc2)(c2ccccc2)c2ccccc2)cc2c(c1OC)OCO2", "growth": "40% (inactive)"}, {"smiles": "CC1=NOC(=O)/C1=C\\c1ccc(O)cc1", "growth": "97.4% (inactive)"}, {"smiles": "N=C1C(c2nc(-c3ccc(Br)cc3)cs2)=C(O)CN1CC1CCCO1", "note": "(stereo not given)", "growth": "75.2% (inactive)"}, {"smiles": "C=CCn1c(C)nc2cc(Nc3nc(N4CCCC4)nc4ccccc34)ccc21", "growth": "74.6% (inactive)"}, {"smiles": "COc1ccc2c(c1)O/C(=C\\c1cccc(OCC(=O)Nc3nc(C)c(C)s3)c1)C2=O", "growth": "12.4% (inactive)"}, {"smiles": "N#CC1=C(c2ccc(Br)cc2)NC(SCC(=O)c2ccc(Br)cc2)NC1=O", "note": "(stereo not given)", "growth": "93.8% (inactive)"}, {"smiles": "C[n+]1cc2c3c(ccc2c2ccc4cc5c(cc4c21)OCO5)OCO3", "growth": "-86.2% (active)"}, {"smiles": "Cc1ccc(S(=O)(=O)Oc2cc(OS(=O)(=O)c3ccc(C)cc3)cc(OS(=O)(=O)c3ccc(C)cc3)c2)cc1", "growth": "97.5% (inactive)"}, {"smiles": "COc1ccc(-c2nc(SCCC(C)C)nc(N/N=C\\c3cccc(Cl)c3)c2C#N)cc1", "growth": "59.7% (inactive)"}, {"smiles": "O=C1/C(=C\\c2cccnc2)SC(=S)N1CCc1ccc(O)cc1", "growth": "93.9% (inactive)"}, {"smiles": "CCN(CC)Cc1cccc(C(=O)OC)c1", "growth": "69% (inactive)"}, {"smiles": "CC(=O)[C@@H]1CC[C@]2(COS(=O)(=O)c3ccc(C)cc3)CC[C@]3(C)[C@H](CC[C@@H]4[C@@]5(C)CCCNC(C)(C)[C@@H]5CC[C@]43C)[C@@H]12", "growth": "70.5% (inactive)"}, {"smiles": "CCCCCCCCCCCC(c1ccccc1)[N+](C)(C)C", "note": "(stereo not given)", "growth": "28.2% (inactive)"}, {"smiles": "COc1cc(/C=C/C(=O)N2CCN(C(=O)c3cc(OC)c(OC)c(OC)c3)CC2)ccc1OCCCN1C(=O)c2cccc3cccc(c23)C1=O", "growth": "85.3% (inactive)"}, {"smiles": "COC(=O)[C@]12CC[C@@H](C)[C@H](C)[C@@H]1C1=CC[C@@H]3[C@@]4(C)C(C=O)=C[C@@](C)(CO)[C@@H]4[C@H](O)C[C@@]3(C)[C@]1(C)CC2", "growth": "-1.72% (active)"}, {"smiles": "C[C@@H]1N=C(c2ccc3ccccc3n2)Nc2nc3ccccn3c2C1=O", "growth": "105% (inactive)"}, {"smiles": "COc1ccccc1N1C(=O)/C(=C/C2=Cc3ccccc3OC2)SC1=S", "growth": "95.7% (inactive)"}, {"smiles": "COC1=C(OC)C(=O)C(OC)=C(OC)C1=O", "growth": "90% (inactive)"}, {"smiles": "Cc1ccc2nc(NC(=O)CSc3nc(-c4ccccc4)c(C#N)c(=O)n3Cc3ccccc3)sc2c1", "growth": "104% (inactive)"}, {"smiles": "CC(C)(C)n1cc(-c2ccnc(NCCCNS(=O)(=O)c3ccccc3)c2)c(-c2ccccc2)n1", "growth": "63.5% (inactive)"}, {"smiles": "COc1cc(N2C(=O)c3nccnc3C2=O)cc(OC)c1OC", "growth": "105% (inactive)"}, {"smiles": "Cc1cc(/C=C\\c2ccc3ccccc3[n+]2C)c(O)c2ncccc12", "growth": "12% (inactive)"}, {"smiles": "COc1ccc(-c2csc(C3=C(O)CN(CCCN4CCCC4=O)C3=N)n2)cc1OC", "growth": "91.6% (inactive)"}, {"smiles": "O=C(O)C1CCC(=O)N1C(=O)OCc1ccccc1", "note": "(stereo not given)", "growth": "96.7% (inactive)"}, {"smiles": "CCn1c(C)nc2cc(C(N)=O)ccc21", "growth": "104% (inactive)"}, {"smiles": "COc1ccc2c(c1)C(=O)/C(=C/c1ccc(OCC(=O)Nc3nccs3)cc1)O2", "growth": "84.9% (inactive)"}, {"smiles": "Nc1nc(N)c2c(n1)NC(c1ccccc1)C1CCc3ccccc3C1=N2", "note": "(stereo not given)", "growth": "63.4% (inactive)"}, {"smiles": "COc1ccc(C(=NN=C(N)N)c2ccc(OC)cc2)cc1", "growth": "46.1% (inactive)"}, {"smiles": "CN(C)CCCn1c(=O)c2ccccc2c2ccccc21", "growth": "87.2% (inactive)"}, {"smiles": "COc1ccc2oc3c(C)c4c(c(C)c3c2c1)C(=O)N(Cc1ccccc1)C4=O", "growth": "83.9% (inactive)"}, {"smiles": "COc1ccc2c(c1)CCCN2c1c2ccccc2nc2ccccc12", "growth": "18.5% (inactive)"}, {"smiles": "Cc1ccc(N2CCN(C(=S)c3cccs3)CC2)cc1", "growth": "92.5% (inactive)"}]}]}
